Results on 40 molecules are retold here after PubChem BioAssay (NCATS).

Molecules are shown by their SMILES. Results filed as inconclusive are left out. Values without a mark were called inactive. Calls follow the shape of the dose curve; as a rule, active = well fitted cell-killing curve with a large enough effect; inconclusive = small, poorly fitted or top-dose-only effect; inactive = flat fitted curve, though single readings scatter.

A short description of the test: Cell Viability - LYMP2-024 (AID 988).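 Also: plate controls were DMSO only for no effect and 92 µM tetraoctylammonium bromide for full effect; nearly all actives have a fitted effect of over 60% in size.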 The conditions noted are these: LYMP2-024 lymphoblastoid cell viability; series mostly up to 92.2 µM; activity change, negative = cytotoxicity: at the top concentration. From the text: NIH Chemical Genomics Center [NCGC]
NIH Molecular Libraries Screening Centers Network [MLSCN]
National Institutes of Environmental Health Sciences [NIEHS]
National Toxicology Program [NTP]
We have developed a 1536-well cell-based assay for quantitative high throughput screening (qHTS) against a number of cell lines to determine in vitro cytotoxicity of small molecules. This particular assay uses a human lymphoblastoid cell line (LYMP2-024) purchased from Coriell Institute for Medical Research.
NCGC Assay Protocol Summary:
The CellTiter-Glo luminescent cell viability assay (Promega) is a homogeneous method to measure the number of viable cells in culture. The end point readout of this assay is based on quantitation of intracellular ATP, an indicator of metabolic activity, using the luciferase reaction. Luciferase catalyzes the oxidation of beetle Luciferin to oxyluciferin and light in the presence of ATP. The luminescent signal is proportional to amount of ATP present.
Using the CellTiter-Glo luminescent cell viability assay, the amount of cellular ATP was measured in the lymphoblastoid cell line with complete culture medium following compound treatment for 24 hours. The assay was performed in opaque white Kalypsys 1536-well plates. In the screen, tetraoctylammonium bromide was used as positive control. Library compounds were measured for their ability to cause acute toxicity in the cell line, as reflected by a decrease in intracellular ATP levels, in a concentration-dependent manner. […] AC50 values were determined from concentration-response data modeled with the standard Hill equation.
qHTS protocol for CellTiter Glo lymphoblastoid cellular assay
[Step] [Parameter] [Value] [Description]
1. Reagent; 5 uL; 2500 lymphoblastoid cells/well
2. Time; 5 hr; 37 C incubation
4. Controls; 23 nL; Tetraoctylammonium bromide 6.4pM to 92 uM
5. Time; 24 hr; 37 C incubation
6. Reagent; 5 uL; CellTiter Glo reagent
7. Time; 30 min; Room Temperature
8. Detection; Luminescence; Viewlux plate reader
Keywords: cell viability, cytotoxicity, lymphoblastoid cell line, luminescence, NTPHTS, NTPHTS_NCGC, NIEHS, DSSTox, MLSMR, MLSCN, NIH Roadmap, qHTS, NCGC
Take `CC(C#N)CCC#N` (stereo not given): the “activity change, negative = cytotoxicity” value is 2.35%.

In the case of `CC(C)OS(C)(=O)=O`, the “activity change, negative = cytotoxicity” value was -5.69%. As for `Nc1ccc(-c2ccc(N)c(Cl)c2)cc1Cl`, the figure is -34.6%; as for `O=C(O)c1cccc(Cl)c1`, 4.59%; as for `Nc1cc(Cl)cc(C(=O)O)c1Cl`, -8.25%.

For the molecule `CCCCCc1cc(O)cc(O)c1`, the “activity change, negative = cytotoxicity” value is -8.66%. As for `Brc1ccc(Oc2ccc(Br)cc2Br)c(Br)c1`, the figure is 3.25%; as for `O=[N+]([O-])c1ccc(O)c([N+](=O)[O-])c1`, -11.9%; as for `N#CCCCCC#N`, -1.87%. The value for `CN(C)c1ccccc1` was 7.82%; that for `Nc1cc(Cl)cc(Cl)c1` was 2.16%; that for `CCC(Cl)[N+](=O)[O-]` (stereo not given) was 10%. The value for `O=[N+]([O-])c1ccc(Cl)cc1` was -25.4%; that for `C=C(Cl)CCl` was -5.52%; that for `OCCCCO` was -4.37%. `CC(C)[N+](=O)[O-]`: the “activity change, negative = cytotoxicity” value was -3.19%. With `Clc1ccc(C(Cl)(Cl)Cl)cc1Cl`, the “activity change, negative = cytotoxicity” value was -4.48%. Consider `[O-][Cl+2]([O-])O`, for which the “activity change, negative = cytotoxicity” value was -10%. As for `Clc1cccc(Cl)c1Cl`, the figure is 7.13%; as for `CCOC(=O)CBr`, -26.3%; as for `Nc1ccc(Oc2ccc(N)cc2)cc1`, -8.47%.

For `CCN(CC)N=O`, the “activity change, negative = cytotoxicity” value was -3.63%. On to `ClCC(Cl)Cl`, for which the “activity change, negative = cytotoxicity” value is -3.41%.

For the molecule `CCCC[N+](=O)[O-]`, the “activity change, negative = cytotoxicity” value was -6.88%.

As to `S=c1[nH]c2ccccc2[nH]1`, the “activity change, negative = cytotoxicity” value was -13%. As for `CC(C)OC(=O)Cc1ccccc1`, the figure is -5.9%. `CCCCCC[N+](=O)[O-]`: the “activity change, negative = cytotoxicity” value was 8.68%. The value for `Oc1ccc(Cl)c(Cl)c1Cl` was -8.62%. Turning to `ClC(Cl)(Cl)C(Cl)(Cl)Cl`, the “activity change, negative = cytotoxicity” value was 3.6%.

For the molecule `O=S(=O)(O)F`, the “activity change, negative = cytotoxicity” value is 9.19%. For the molecule `CN(C)C(=O)Cl`, the “activity change, negative = cytotoxicity” value is -20.3%. `Cc1ccc(N=C=O)cc1N=C=O`: the “activity change, negative = cytotoxicity” value was -5.57%. As for `O=[N+]([O-])c1ccccc1O`, the figure is -0.333%.

As to `O=C(O)C(Br)Br`, the “activity change, negative = cytotoxicity” value is -26.8%. As for `COc1c(C(C)(C)C)cc([N+](=O)[O-])c(C)c1[N+](=O)[O-]`, the figure is -4.6%; as for `CC1CC(=O)O1` (stereo not given), -4.08%.

In the case of `CCCCOC(=O)c1ccccc1N`, the “activity change, negative = cytotoxicity” value is -9.1%.

Take `C=CC(=O)OCCN(C)C`: the “activity change, negative = cytotoxicity” value is -1.82%. Take `CN(C)N=O`: the “activity change, negative = cytotoxicity” value was -3.4%. As for `CCN(N=O)C(N)=O`, the figure is -8.89%.
